Measurements published in PubChem BioAssay (NCATS).
Several values for one entry are separate records, joined by “and”; a condition that tells them apart may be missing. Equal values may be shown once. Inconclusive results are not listed. Where a call stands in place of a potency, no number is given. Activity calls are given as the source filed them. Unless noted, calls come from the whole dose curve; as a rule, active = well fitted inhibition curve with a large enough effect; inconclusive = small, poorly fitted or top-dose-only effect; inactive = flat fitted curve, though single readings scatter.

Tests used:
[1] = target: Estrogen receptor (Homo sapiens) (UniProt P03372); assay: qHTS assay for small molecule agonists of estrogen receptor alpha signaling (AID 588514; calls by dose curve; note: nearly all actives have a fitted effect of over 70% in size)
Chain of Estrogen receptor (Homo sapiens) (P03372 whole entry, looked up): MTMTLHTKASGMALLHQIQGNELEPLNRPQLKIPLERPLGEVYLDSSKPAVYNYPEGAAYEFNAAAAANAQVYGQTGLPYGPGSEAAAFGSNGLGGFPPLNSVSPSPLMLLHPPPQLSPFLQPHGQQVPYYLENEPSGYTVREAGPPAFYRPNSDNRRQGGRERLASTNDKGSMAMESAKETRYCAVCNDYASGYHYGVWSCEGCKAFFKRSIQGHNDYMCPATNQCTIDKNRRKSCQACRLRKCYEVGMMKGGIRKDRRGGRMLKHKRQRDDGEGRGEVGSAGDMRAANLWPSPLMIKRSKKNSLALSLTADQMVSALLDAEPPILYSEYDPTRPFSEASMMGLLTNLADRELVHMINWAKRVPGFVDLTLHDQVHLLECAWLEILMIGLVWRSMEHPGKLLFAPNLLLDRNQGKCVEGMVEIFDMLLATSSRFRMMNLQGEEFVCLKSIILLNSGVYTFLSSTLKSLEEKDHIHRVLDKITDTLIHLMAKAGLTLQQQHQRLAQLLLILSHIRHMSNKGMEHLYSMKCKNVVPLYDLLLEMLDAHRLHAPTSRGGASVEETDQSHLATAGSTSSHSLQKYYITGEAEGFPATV
In short: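 Read-out: CCF4 fluorescence from a beta-lactamase reporter in ER-alpha-UAS-bla HEK 293 cells after 18 hrs of compound exposure at 37 C. Normalized to 20 nM 17-beta-estradiol (100%) and DMSO (0%).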

[2] = target: Bile acid receptor (Homo sapiens) (UniProt Q96RI1); assay: qHTS assay for small molecule antagonists of farnesoid X receptor signaling (AID 588526; calls by dose curve)
Chain of Bile acid receptor (Homo sapiens) (Q96RI1 whole entry, looked up): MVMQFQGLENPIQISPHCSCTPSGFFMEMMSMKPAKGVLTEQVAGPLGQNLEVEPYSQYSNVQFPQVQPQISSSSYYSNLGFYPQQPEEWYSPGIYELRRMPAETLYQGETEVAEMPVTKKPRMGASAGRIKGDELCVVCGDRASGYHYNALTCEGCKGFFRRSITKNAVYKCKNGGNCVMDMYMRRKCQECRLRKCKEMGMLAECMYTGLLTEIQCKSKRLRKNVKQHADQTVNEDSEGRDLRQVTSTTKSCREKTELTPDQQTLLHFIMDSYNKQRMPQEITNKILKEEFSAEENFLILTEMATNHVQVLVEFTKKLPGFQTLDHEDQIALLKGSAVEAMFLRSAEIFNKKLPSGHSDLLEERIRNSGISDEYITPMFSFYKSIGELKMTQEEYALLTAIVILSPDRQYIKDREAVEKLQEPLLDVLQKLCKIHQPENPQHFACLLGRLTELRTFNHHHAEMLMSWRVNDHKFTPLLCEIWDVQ
In short: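 Beta-lactamase reporter antagonist mode: HEK293T FXR-UAS-bla cells, titrated compound, CDCA stimulation, 16 h 37 C, CCF4 dye 2 h RT. Data normalized to CDCA 50 uM and DMSO; Hill-fit IC50.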

[3] = target: Glucocorticoid receptor (Homo sapiens) (UniProt P04150); assay: qHTS assay for small molecule agonists of glucocorticoid receptor signaling (AID 588532; active = well fitted curve in the direction sought with a large enough effect in the signal ratio, with a control signal flat; the % refers to the signal ratio); conditions: HeLa MMTV-bla, beta-lactamase ratio, agonist, 18 h; stronger effect = higher value; percent of dexamethasone control, DMSO zero
Chain of Glucocorticoid receptor (Homo sapiens) (P04150 whole entry, looked up): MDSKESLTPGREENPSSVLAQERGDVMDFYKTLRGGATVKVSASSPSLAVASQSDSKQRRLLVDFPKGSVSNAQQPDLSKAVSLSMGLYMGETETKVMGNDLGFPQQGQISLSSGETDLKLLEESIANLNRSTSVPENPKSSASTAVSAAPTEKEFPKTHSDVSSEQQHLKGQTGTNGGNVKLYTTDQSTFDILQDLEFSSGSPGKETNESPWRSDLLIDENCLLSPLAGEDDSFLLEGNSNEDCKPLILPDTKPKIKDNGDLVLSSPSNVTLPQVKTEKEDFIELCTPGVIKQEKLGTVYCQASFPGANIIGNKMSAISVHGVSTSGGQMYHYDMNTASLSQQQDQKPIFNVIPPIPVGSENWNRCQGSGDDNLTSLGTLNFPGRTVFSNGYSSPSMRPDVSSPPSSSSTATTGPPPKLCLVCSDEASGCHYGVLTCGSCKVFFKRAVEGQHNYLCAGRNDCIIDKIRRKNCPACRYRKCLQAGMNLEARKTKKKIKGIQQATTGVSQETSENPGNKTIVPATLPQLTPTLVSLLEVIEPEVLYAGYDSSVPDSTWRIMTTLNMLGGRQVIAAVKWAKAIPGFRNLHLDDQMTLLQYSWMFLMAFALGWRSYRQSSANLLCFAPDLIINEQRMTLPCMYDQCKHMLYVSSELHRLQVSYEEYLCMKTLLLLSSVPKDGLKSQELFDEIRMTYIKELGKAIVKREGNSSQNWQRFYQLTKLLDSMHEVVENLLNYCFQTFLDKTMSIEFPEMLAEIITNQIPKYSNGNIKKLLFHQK
In short: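 Quantitative HTS using CellSensor MMTV-bla HeLa cells in charcoal/dextran-treated serum; compounds tested up to 92 uM. After 18 h at 37 C, CCF4 dye reported reporter induction.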

[4] = target: Glucocorticoid receptor (Homo sapiens) (UniProt P04150); assay: qHTS assay for small molecule antagonists of glucocorticoid receptor signaling (AID 588533; active = well fitted inhibition curve with a large enough effect in the signal ratio, with a control signal flat, not every such curve was filed as active; the % refers to the signal ratio;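 note: cells stimulated with 2 nM dexamethasone as agonist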; note: potency is the fitted concentration of half-maximal effect)
In short: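 Antagonist-mode qHTS: compound titrations added to GRE-bla HeLa cells, then dexamethasone 2 nM final; 18 h, 37 C. CCF4 FRET fluorescence normalized to dexamethasone and DMSO; IC50 from Hill fit.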

[5] = target: Peroxisome proliferator-activated receptor gamma (Homo sapiens) (UniProt P37231); assay: qHTS assay for small molecule agonists of peroxisome proliferator-activated receptor gamma signaling (AID 588536; active = well fitted curve in the direction sought with a large enough effect in the signal ratio, with a control signal flat, not every such curve was filed as active; the % refers to the signal ratio)
Chain of Peroxisome proliferator-activated receptor gamma (Homo sapiens) (P37231 whole entry, looked up): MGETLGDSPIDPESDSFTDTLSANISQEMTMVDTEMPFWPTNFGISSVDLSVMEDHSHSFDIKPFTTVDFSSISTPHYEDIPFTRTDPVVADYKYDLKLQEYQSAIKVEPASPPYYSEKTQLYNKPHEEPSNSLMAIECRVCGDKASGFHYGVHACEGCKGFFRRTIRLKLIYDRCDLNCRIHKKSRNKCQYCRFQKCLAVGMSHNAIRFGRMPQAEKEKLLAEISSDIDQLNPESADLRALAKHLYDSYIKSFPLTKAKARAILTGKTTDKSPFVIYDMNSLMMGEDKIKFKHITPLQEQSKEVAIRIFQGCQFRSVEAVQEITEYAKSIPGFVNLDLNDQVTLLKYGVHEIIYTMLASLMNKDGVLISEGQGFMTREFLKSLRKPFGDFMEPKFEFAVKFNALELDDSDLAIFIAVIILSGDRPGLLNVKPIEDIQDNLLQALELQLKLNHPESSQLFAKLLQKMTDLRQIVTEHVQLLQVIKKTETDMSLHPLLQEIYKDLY
In short: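 Beta-lactamase reporter read-out: CCF4 fluorescence (ex 405, em 460/530 nm) after 2 h at RT. HEK293 GeneBLAzer cells were treated for 16 h at 37 C. Hill fits gave EC50 and efficacy versus 2 uM rosiglitazone (100%) and DMSO (0%).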

[6] = target: Peroxisome proliferator-activated receptor gamma (Homo sapiens) (UniProt P37231); assay: qHTS assay for small molecule antagonists of peroxisome proliferator-activated receptor gamma signaling (AID 588537; active = well fitted inhibition curve with a large enough effect in the signal ratio, with a control signal flat, not every such curve was filed as active; the % refers to the signal ratio; note: potency is the fitted concentration of half-maximal effect)
In short: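 Cell-based beta-lactamase assay; GW9662 served as the antagonist control. Stimulation used rosiglitazone, final 50 nM, 16 h, 37 C.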

[7] = qHTS assay for small molecule agonists of retinoid X receptor alpha signaling (AID 588544); conditions: HEK293T RXRa-UAS-bla, beta-lactamase reporter, 18 h; 530 nm emission
[8] = target: Thyroid hormone receptor beta (Homo sapiens) (UniProt P10828); assay: qHTS assay for small molecule agonists of thyroid hormone receptor beta signaling (AID 588545; calls by dose curve)
Chain of Thyroid hormone receptor beta (Homo sapiens) (P10828 whole entry, looked up): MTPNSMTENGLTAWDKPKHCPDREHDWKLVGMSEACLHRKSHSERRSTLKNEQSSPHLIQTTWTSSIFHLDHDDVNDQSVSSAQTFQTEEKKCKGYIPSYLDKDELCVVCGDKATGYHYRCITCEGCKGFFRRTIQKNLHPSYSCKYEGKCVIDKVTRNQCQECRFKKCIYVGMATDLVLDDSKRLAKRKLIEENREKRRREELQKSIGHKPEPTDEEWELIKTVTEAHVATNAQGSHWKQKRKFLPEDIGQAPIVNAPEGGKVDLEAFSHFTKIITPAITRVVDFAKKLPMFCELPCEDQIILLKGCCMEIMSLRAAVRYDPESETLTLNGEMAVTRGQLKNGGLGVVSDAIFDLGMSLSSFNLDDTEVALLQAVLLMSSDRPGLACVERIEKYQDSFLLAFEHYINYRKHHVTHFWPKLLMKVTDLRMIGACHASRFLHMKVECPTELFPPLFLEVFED
In short: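 In this cell-based screen, titrated compounds act on HEK 293 cells held in medium with 2% charcoal/dextran FBS, NEAA and pyruvate for 18 hrs at 37 C. Responses are expressed relative to T3 (10 nM) as 100% and basal DMSO as 0%.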

[9] = qHTS assay for small molecule antagonists of retinoid X receptor alpha signaling (AID 588546; active = well fitted inhibition curve with a large enough effect in the signal ratio, with a control signal flat, not every such curve was filed as active; the % refers to the signal ratio;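 note: cells stimulated with 9-cis-retinoic acid as agonist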); conditions: HEK293T RXRa-UAS-bla, beta-lactamase ratio, antagonist mode; measured here: W530 green channel, cytotoxicity proxy
In short: (§1)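 Beta-lactamase reporter inhibition, read as CCF4 fluorescence ratio (ex 405, em 460/530 nm) after 2 h at RT. HEK293T UAS-bla cells, 2500/well, were stimulated with 9-cis-RA at 500 or 100 nM final alongside test compound for 18 h at 37 C.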

[10] = target: Retinoic acid receptor RXR-alpha (Homo sapiens) (UniProt P19793); assay: as above; conditions: HEK293T RXRa-UAS-bla, beta-lactamase ratio, antagonist mode
Chain of Retinoic acid receptor RXR-alpha (Homo sapiens) (P19793 whole entry, looked up): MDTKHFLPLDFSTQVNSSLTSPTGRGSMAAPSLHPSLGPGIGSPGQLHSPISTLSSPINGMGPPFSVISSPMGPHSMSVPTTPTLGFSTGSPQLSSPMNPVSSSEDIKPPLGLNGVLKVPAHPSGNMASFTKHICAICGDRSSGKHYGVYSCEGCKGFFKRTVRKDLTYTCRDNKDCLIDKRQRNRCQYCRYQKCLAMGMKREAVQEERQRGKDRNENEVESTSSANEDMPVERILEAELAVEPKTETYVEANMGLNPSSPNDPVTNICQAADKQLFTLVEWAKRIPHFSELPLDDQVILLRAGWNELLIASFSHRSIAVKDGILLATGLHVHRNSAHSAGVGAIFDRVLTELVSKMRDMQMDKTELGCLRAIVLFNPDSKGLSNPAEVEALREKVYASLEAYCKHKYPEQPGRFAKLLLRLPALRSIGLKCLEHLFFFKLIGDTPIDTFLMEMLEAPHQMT
In short: as §1

[11] = target: Thyroid hormone receptor beta (Homo sapiens) (UniProt P10828); assay: qHTS assay for small molecule antagonists of thyroid hormone receptor beta signaling (AID 588547; active = well fitted inhibition curve with a large enough effect in the signal ratio, with a control signal flat, not every such curve was filed as active; the % refers to the signal ratio;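 note: cells stimulated with 0.4 nM T3 agonist during compound exposure; series mostly up to about 77 µM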); conditions: TR-UAS-bla HEK293, beta-lactamase ratio, antagonist mode, 18 h
In short: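 Inhibition of T3-driven (0.4nM final) beta-lactamase reporter activity was measured over 0.59 nM to 92 uM compound after 18 h at 37 C. The cells were GripTite HEK293 TR-UAS-bla in charcoal/dextran-stripped serum, with CCF4 ratio read-out and IC50 from Hill fits.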

[12] = target: Voltage-gated inwardly rectifying potassium channel KCNH2 (Homo sapiens) (UniProt Q12809); assay: qHTS Assay for Small Molecule Inhibitors of the Human hERG Channel Activity (AID 588834);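 note: top concentration of the series differs between compounds; lower thallium flux fluorescence means stronger hERG block; nearly all actives have a fitted effect of over 50% in size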
Chain of Voltage-gated inwardly rectifying potassium channel KCNH2 (Homo sapiens) (Q12809 whole entry, looked up): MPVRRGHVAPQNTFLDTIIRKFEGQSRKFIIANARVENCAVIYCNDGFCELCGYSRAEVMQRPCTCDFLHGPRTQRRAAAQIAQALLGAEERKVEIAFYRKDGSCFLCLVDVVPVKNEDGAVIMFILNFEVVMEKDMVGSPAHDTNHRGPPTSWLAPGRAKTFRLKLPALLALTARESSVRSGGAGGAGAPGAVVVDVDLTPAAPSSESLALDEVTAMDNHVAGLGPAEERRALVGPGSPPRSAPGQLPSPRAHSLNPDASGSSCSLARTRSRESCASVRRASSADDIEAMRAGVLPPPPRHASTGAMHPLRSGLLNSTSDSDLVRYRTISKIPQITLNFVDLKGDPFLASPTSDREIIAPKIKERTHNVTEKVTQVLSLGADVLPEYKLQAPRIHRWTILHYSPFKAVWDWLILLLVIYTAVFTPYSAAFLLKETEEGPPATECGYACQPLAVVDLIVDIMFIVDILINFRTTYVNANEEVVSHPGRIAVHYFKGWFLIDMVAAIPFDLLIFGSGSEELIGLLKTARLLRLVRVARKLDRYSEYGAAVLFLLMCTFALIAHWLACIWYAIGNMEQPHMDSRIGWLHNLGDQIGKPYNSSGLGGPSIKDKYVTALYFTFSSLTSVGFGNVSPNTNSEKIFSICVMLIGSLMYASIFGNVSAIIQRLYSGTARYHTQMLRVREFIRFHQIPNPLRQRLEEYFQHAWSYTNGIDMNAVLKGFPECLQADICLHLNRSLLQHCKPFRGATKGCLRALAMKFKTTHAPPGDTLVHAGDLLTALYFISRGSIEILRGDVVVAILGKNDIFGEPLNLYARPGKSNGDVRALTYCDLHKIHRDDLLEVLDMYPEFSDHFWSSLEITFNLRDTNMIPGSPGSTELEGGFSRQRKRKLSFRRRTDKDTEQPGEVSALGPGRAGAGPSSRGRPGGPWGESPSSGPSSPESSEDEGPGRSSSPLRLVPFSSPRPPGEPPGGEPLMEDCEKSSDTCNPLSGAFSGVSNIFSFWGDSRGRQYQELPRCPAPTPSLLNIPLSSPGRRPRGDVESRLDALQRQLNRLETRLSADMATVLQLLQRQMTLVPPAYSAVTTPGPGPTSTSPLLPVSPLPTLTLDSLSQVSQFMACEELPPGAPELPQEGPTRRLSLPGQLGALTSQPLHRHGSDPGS
In short: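 Thallium serves as surrogate for K+ influx through BacMam-delivered hERG in U2OS cells. Compounds are added for about 10 minutes after dye loading; stimulation buffer then starts flux, monitored kinetically on FDSS.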

[13] = target: Luciferin 4-monooxygenase (Photinus pyralis) (UniProt P08659); assay: Biochemical firefly luciferase enzyme assay for NPC (AID 624030);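 note: purified P. pyralis luciferase at 10 nM with luciferin and ATP substrate; series mostly up to about 59 µM; nearly all actives have a fitted effect of over 70% in size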
Chain of Luciferin 4-monooxygenase (Photinus pyralis) (P08659 whole entry, looked up): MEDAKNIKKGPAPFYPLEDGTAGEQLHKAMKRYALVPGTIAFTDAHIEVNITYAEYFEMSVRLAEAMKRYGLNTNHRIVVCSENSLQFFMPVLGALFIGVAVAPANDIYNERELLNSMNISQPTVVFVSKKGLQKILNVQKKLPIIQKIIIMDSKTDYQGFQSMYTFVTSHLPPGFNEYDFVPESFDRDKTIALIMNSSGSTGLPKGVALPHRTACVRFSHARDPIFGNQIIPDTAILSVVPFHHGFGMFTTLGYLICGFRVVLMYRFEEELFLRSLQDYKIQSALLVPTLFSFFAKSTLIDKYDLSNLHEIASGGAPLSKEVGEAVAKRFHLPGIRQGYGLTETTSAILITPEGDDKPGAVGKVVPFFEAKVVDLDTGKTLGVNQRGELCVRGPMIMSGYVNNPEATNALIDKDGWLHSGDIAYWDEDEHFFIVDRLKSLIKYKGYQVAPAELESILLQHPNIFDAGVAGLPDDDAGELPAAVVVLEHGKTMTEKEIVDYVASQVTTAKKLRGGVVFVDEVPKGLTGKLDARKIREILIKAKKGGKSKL
In short: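 Direct inhibition of firefly luciferase enzyme (10 nM final, 50 mM Tris Acetate) assessed by luminescence within 5 minutes. Percent activity scaled between DMSO and PTC124 positive control, with concentration-effect curves classified by fit quality and response.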

[14] = target: Vitamin D3 receptor (Homo sapiens) (UniProt P11473); assay: qHTS assay for small molecule agonists of vitamin D receptor signaling (AID 588543; calls by dose curve)
In short: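 VDR-UAS-bla HEK293T cells, 2000/well, 2% charcoal-stripped FBS; compound titration 16 h at 37 C; CCF4 beta-lactamase ratio read. Normalized to 50 nM 1-alpha,25-dihydroxyvitamin D3 (100%) and DMSO; Hill fit gives EC50, efficacy.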

[15] = target: Vitamin D3 receptor (Homo sapiens) (UniProt P11473); assay: qHTS assay for small molecule antagonists of vitamin D receptor signaling (AID 588541; calls by dose curve;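 note: receptor activated by calcitriol during compound treatment; series mostly up to about 77 µM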)
In short: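 Antagonist-mode beta-lactamase reporter assay: HEK293T VDR-UAS-bla cells were exposed to titrated compound alongside 1-alpha,25-dihydroxyvitamin D3 at 3 nM final for 16 h. Values were normalized to the 50 nM agonist control and DMSO basal, with IC50 and efficacy from Hill equation fits.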

With CCCCC1C(=O)N(c2ccccc2)N(c2ccccc2)C1=O the outcome [1] was “inactive”, the outcome [2] was “inactive” and the activation [3] was -0.201% (inactive) and -2.53% (inactive). The Potency [4] was “inactive”, the outcome [5] was “inactive” and the Potency [6] was “inactive”. The max response [7] was 4.5% and 6.7%, the outcome [8] was “inactive” and the max response [9] was 1.64% and -10.6%. For the same compound, the max response [10] was 0.963% (inactive) and -0.138% (inactive), the activity change % (negative = inhibition) [11] was 6.78% (inactive) and the Potency [12] was “inactive”. The Potency [13] was “inactive”.

In the case of NCCS, the Potency [12] is reported as “inactive” and the Potency [13] is reported as “inactive”.

For Cc1cccc(C)c1OCC(C)N (stereo not drawn), the Potency [12] was “inactive” and the Potency [13] was “inactive”.

For COc1cccc(-c2cc(=O)c3ccccc3o2)c1N, the Potency [12] was “inactive”.

For O=C(O)c1cc(O)c2c(c1)C(=O)c1cccc(O)c1C2=O, the activation [3] was 1.5% (inactive), the outcome [8] was “inactive” and the Potency [12] was “inactive”.

In the case of CC[C@]1(O)C[C@@H]2CN(CCc3c([nH]c4ccccc34)[C@@](C(=O)OC)(c3cc4c(cc3OC)N(C)[C@H]3[C@@](O)(C(=O)OC)[C@H](OC(C)=O)[C@]5(CC)C=CCN6CC[C@]43[C@@H]65)C2)C1, the Potency [12] is reported as “inactive”.

For O=c1cc(-c2ccc(O)cc2)oc2cc(O)cc(O)c12, the Potency [4] was 31.6 µM (active), the Potency [6] was 44.7 µM (active) and the outcome [8] was “inactive”. For the same compound, the activity change % (negative = inhibition) [11] was -28.1% (inactive) and the Potency [12] was “inactive”.

With COc1ccccc1N1CCN(CCCNc2cc(=O)n(C)c(=O)n2C)CC1 the Potency [12] was “inactive” and the Potency [13] was “inactive”.

With CC1=C(/C=C/C(C)=C/C=C/C(C)=C/C(=O)Nc2ccc(O)cc2)C(C)(C)CCC1 the outcome [1] was “inactive”, the outcome [14] was “inactive” and the Potency [12] was “inactive”. For the same compound, the Potency [13] was “inactive”.

With CCn1cc(C(=O)O)c(=O)c2ccc(C)nc21 the outcome [2] was “inactive”, the outcome [5] was “inactive” and the Potency [6] was “inactive”. For the same compound, the outcome [15] was “inactive”, the outcome [14] was “inactive” and the outcome [8] was “inactive”. For the same compound, the max response [9] was 14% and -13.8%, the max response [10] was -0.374% (inactive) and 6.98% (inactive) and the activity change % (negative = inhibition) [11] was 17.4% (inactive) and 3.09% (inactive). For the same compound, the Potency [13] was “inactive”.
